Screening results from PubChem BioAssay.
TrxR1 substrate = rat thioredoxin reductase 1 substrate activity; O89049; hit rate 0.01% among 390,000; purified TrxR1 substrate turnover, NADPH consumption readout; Potency, µM (top dose mostly 114 µM), for the others: top-dose activity change, negative = substrate turnover; also: potency is read from the fitted curve at half-maximal effect; nearly all actives have a fitted effect of over 50% in size
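Rat TrxR1, dispensed at 90 nM, was prereduced with 400 uM NADPH (final) for 5 min at ~22 deg C, then incubated with compound 15 min before 400 uM selenite. A first-read NADPH fluorescence drop versus no-compound background flagged substrates.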
FBPA coupling cs = inhibits coupling enzyme system, counter-screen for aldolase hits. coupling enzyme system counterscreen, AmpLite Red fluorescence. activity change, negative = inhibition, % at 58.2 µM, hits read low. hit rate 0.67% among 290,000. AID 2472; in the data active = activity change below about -30%
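Counterscreen lacking aldolase: glyceraldehyde-3-phosphate coupling-enzyme reagent preincubated 10 min at RT with compound (at 57.5 uM final), then substrate/coupling system with AmpLite Red added; fluorescence read at 525/598 nm after 20 min RT.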
GALK inhibitor = inhibitors of human galactokinase; P51570; Purified GALK, Kinase-Glo residual ATP luminescence; Potency, µM (titrated, usually from 57.5 µM), for inactives: top-dose activity change, negative = inhibition, most hits filed as inhibitors; hit rate 0.007% among 270,000; also: potency is read from the fitted curve at half-maximal effect
Target sequence (P51570 whole entry, looked up): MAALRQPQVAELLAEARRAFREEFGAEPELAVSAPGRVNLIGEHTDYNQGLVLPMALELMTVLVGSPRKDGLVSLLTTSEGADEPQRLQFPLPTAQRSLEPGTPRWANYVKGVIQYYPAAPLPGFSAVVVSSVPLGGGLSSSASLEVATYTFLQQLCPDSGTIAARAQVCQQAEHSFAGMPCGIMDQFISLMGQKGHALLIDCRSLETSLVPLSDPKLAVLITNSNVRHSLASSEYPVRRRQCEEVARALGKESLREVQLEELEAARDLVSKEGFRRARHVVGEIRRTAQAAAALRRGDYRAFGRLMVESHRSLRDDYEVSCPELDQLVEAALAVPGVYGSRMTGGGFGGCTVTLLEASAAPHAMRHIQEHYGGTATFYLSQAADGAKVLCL
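Kinase-Glo Plus luminescence measured ATP left after a 1 h room-temperature reaction. The reaction used 5 nM GALK, 100 uM galactose and 35 uM ATP at pH 8.0 (20 mM HEPES, 5 mM MgCl2, 60 mM NaCl, 1 mM DTT, 0.01% BSA).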
TrxR1 inh = rat TrxR1 inhibition; recombinant rTrxR1, NADPH fluorescence consumption, selenite substrate; Potency, µM (doses to about 114 µM), for inactives: top-dose activity change, negative = inhibition, most hits filed as inhibitors; hit rate 1% among 390,000; also: potency is read from the fitted curve at half-maximal effect; nearly all actives have a fitted effect of over 65% in size
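Rat TrxR1 (90 nM in the dispensed reagent) was pre-reduced with 400 uM NADPH for 5 min at room temperature, then incubated with compound for 15 min. After 400 uM selenite was added, NADPH fluorescence (Ex 340/Em 450 nm) was followed for 8 min.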
Gal4-VP16 FLuc = Gal4-VP16 reporter inhibition counter-screen; Drosophila S2 Gal4-VP16 UAS-luciferase, luminescence, 20 h; Potency, µM (series often up to 53.6 µM), for inactives: top-dose activity, negative = inhibition, hits mostly inhibitors; hit rate 3.5% among 310,000; AID 2546;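 also: Gal4-VP16 expression switched on by copper sulfate through the metallothionein promoter; potency is read from the fitted curve at half-maximal effect; nearly all actives have a fitted effect of over 50% in size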
RORg inh = inhibitors of mouse ROR gamma transcriptional activity; P51450; Potency, µM (series often up to 53.6 µM), without a hit: top-dose activity change, negative = inhibition, hits mostly inhibitors; Drosophila S2 Gal4-RORgamma UAS-luciferase reporter, 20 h; hit rate 5.4% among 310,000; also: potency is read from the fitted curve at half-maximal effect; nearly all actives have a fitted effect of over 60% in size
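Read-out: Photinus luciferase luminescence; inhibitors lower reporter signal. Insect Schneider cells with Gal4-ROR gamma fusion under metallothionein promoter, UAS reporter; 700 uM final copper sulfate induction, 20 hr, ambient temperature.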
* hit, by the source's call; ? = inconclusive; . = no result shown; [ ] = remark or other dose. This is a sample that favours compounds with a hit; in the whole collection about 5.9% have one here. Unless noted, calls follow the shape of the dose curve; as a rule, active = well fitted curve in the direction sought with a large enough effect; inconclusive = small, poorly fitted or top-dose-only effect, or another doubt; inactive = no such curve, though single readings can be large; an effect the other way counts as inactive or inconclusive. % is scaled to controls: 0 for no effect and ±100 for the full control effect.

SMILES | TrxR1 substrate | FBPA coupling cs | GALK inhibitor | TrxR1 inh | Gal4-VP16 FLuc | RORg inh
O=C(O)CCSc1nnc(-c2ccc3c(c2)OCO3)o1 | 15%[57.1 µM] | 5 | 2% | -2%[57.1 µM] | 4µM* | 2.8µM*
C=CCn1c(-c2csc3c2CCC(C)C3)n[nH]c1=S (stereo not given) | -1% | 3 | 4% | -10% | 2.5µM* | 1.4µM*
COc1ccc(NC(=O)CSc2nc3c(cc2C#N)CN(C)CC3)cc1 | -10% | -13 | -1% | ? | 22% | 1%
Cc1ccc(C(=O)ONC(=O)c2ccc(Cl)cc2)cc1[N+](=O)[O-] | 6% | 5 | 0% | 14% | ? | -20%
CCOC(=O)C1=C(NC(=S)NC(=O)c2ccccc2)c2ccccc2CC1(C)CC (stereo not given) | -16% | -2 | -3% | -31% | 7.1µM* | 6.3µM*
COc1ccc(C(=O)CC(=O)C(=O)Nc2cc(OC)c(OC)c(OC)c2)cc1 | -8% | -1 | -2% | -12% | ? | ?
CCCCc1ccc(/C=C2\C(=O)c3ccccc3C(O)=C2C(=O)OCC)cc1 | . | -28 | -2% | . | 7%[0.365 µM] | 10µM*
CN(C)CCCN(C(=O)CCSc1ccccc1)c1nc2cc3c(cc2s1)OCO3 | 2% | 0 | 8% | ? | -21% | ?
O=C(NNc1ncnc2ccccc12)c1cccc(Cl)c1 | 7% | 0 | -2% | 10% | -28% | 7.1µM*
Oc1ccc(O)c(-c2cnns2)c1 | 6%[0.0914 µM] | 3 | 3% | -8% | ? | 3.2µM*
Cc1ccc(NC(=O)CN(C)S(=O)(=O)c2cccs2)cc1C | 7% | -6 | 0% | 20% | 7.9µM* | ?
O=C(NC(=S)Nc1ccc2c(c1)OCCO2)c1cccc2ccccc12 | -7% | -1 | . | ? | ? | 10µM*
O=c1[nH]c2ccc(Cl)cc2c(-c2ccccc2)c1N1CCOCC1 | 8% | 4 | 0% | 18% | -29% | 17%
CCc1ccc(-c2cc(C(=O)N3N=C(C(F)F)CC3(O)C(F)F)c3ccccc3n2)cc1 (stereo not given) | 13% | 0 | 0% | 24% | ? | ?
Cc1cc(C)cc(N(CC(=O)NCc2ccccc2)C(=O)CCC(=O)Nc2ccccn2)c1 | 4%[0.457 µM] | 0 | -1% | 12% | 1% | -4%
Cn1cc(-c2nnnn2-c2cccc(C(F)(F)F)c2)c(C(F)(F)F)n1 | -5% | 1 | 0% | -2% | -4%[0.365 µM] | 10µM*
COc1ccc(/C=N/N2C(=O)CSC2=S)cc1Br | -8% | . | . | 3%[57.1 µM] | . | .
Cc1onc(-c2ccccc2Cl)c1C(=O)NC(=S)Nc1ccc(C(C)(C)C)cc1 | 3% | 1 | 0% | 20% | 13µM* | 7.9µM*
Cc1c(Cl)cccc1NC(=S)NCc1cccs1 | -6% | 1 | -3% | -6% | 7.1µM* | 4.5µM*
COc1ccccc1CNC(=S)NCc1ccc(Cl)cc1 | -4% | -1 | -1% | -6% | 7.1µM* | 4µM*
O=C1C2CCCCN2C(=O)N1CCN1CCN(c2ccc(F)cc2)CC1 (stereo not given) | 5% | . | . | 18% | . | .
Cc1c(N2C(=O)/C(=C3/C(=O)N(C)c4ccccc43)SC2=S)c(=O)n(-c2ccccc2)n1C | 2% | -8 | -2% | -12% | 9% | 7.9µM*
CCC(CC)C(=O)Nc1nnc(S(=O)(=O)N2c3ccccc3CC2C)s1 (stereo not given) | 2% | 3 | . | 19% | -15% | -7%
COc1cccc(N2CCN(Cc3nc4scc(-c5ccccc5)c4c(=O)[nH]3)CC2)c1 | -10% | 0 | 0% | 22%[57.1 µM] | ? | -32%
CCn1c(SCC(=O)NNC(=S)Nc2ccccc2)nnc1-c1ccc(Cl)cc1 | 4% | -2 | 0% | ? | 1.3µM* | 4µM*
SMILES | TrxR1 substrate | FBPA coupling cs | GALK inhibitor | TrxR1 inh | Gal4-VP16 FLuc | RORg inh
CN1C(=O)/C(=C/c2ccccc2OCc2cccc(F)c2)NC1=S | 8%[57.1 µM] | -2 | -2% | 30%[57.1 µM] | 3.2µM* | 4µM*
CC1CC(C)(C)NC(=S)N1CCCC(=O)Nc1ccc(F)c(F)c1 (stereo not given) | 0% | 1 | 7% | 0% | ? | ?
Cc1nnc2n(Cc3ccccc3)c(=O)c3c4c(sc3n12)CCCC4 | . | -3 | -4% | . | ? | 11µM*
CC(C)(C)c1ccc(C(=O)N/C(N)=N/c2nc3ccccc3o2)cc1 | -3%[57.1 µM] | 1 | -1% | 20%[57.1 µM] | 0% | 1%
CC(=O)c1ccccc1OCC(O)CNC1CCCC1 (stereo not given) | -2% | . | 5% | 2% | 3% | -20%
O=C(CC(=O)N/N=C/c1ccc(Cl)cc1Cl)NCc1ccccc1 | -3% | -14 | -2% | 13% | 2% | 13%
CN(C)CCCN(C(=O)CCS(=O)(=O)c1ccccc1)c1nc2cc3c(cc2s1)OCO3 | 3% | . | 5% | 6.3µM* | 16µM* | 11µM*
CCCN(CCC)CCNC(=O)c1cc(Sc2ccc(Cl)cc2)nc2ccccc12 | -1%[57.1 µM] | . | . | -6%[57.1 µM] | . | .
O=C(NCC1CCCO1)c1ccc(CNS(=O)(=O)c2ccc(F)c(Cl)c2)cc1 (stereo not given) | 7%[57.1 µM] | 0 | 9% | 18%[57.1 µM] | 5% | -2%
C/C(CC(=O)N1CCCC1)=N\NC(=O)c1cc2ccccc2cc1O | -5% | -65* | -2% | 20% | ? | 6.3µM*
COc1ccc(-c2cc([C@H]3[C@H]4C=CC[C@@H](C)[C@@H]4C(=O)N3Cc3ccccc3)ccc2F)cc1OC | 13%[57.1 µM] | 2 | 3% | 44% | ? | 34%
Cc1cccc(-c2nnc(SCc3ccccc3)o2)c1 | 9%[57.1 µM] | 5 | 2% | 29%[57.1 µM] | -29% | 14µM*
CCC(C)Nc1nc(SC(C(C)=O)C(C)=O)nc(N(C)C)n1 (stereo not given) | -3%[57.1 µM] | 3 | -3% | 2%[57.1 µM] | ? | 13µM*
CC(/C=C/c1ccc(N(C)C)cc1)=N/N=C1/NC(=O)CC(C(=O)Nc2ccc(Cl)cc2)S1 (stereo not given) | -13% | 1 | . | -19% | 8.9µM* | 2.5µM*
CS(=O)(=O)c1ccc(-c2cn3cc(C(=O)O)ccc3n2)cc1 | 112%[57.1 µM] | 5 | 1% | 21%[57.1 µM] | 10µM* | 7.9µM*
CCCCn1c(-c2csc(CC)c2)n[nH]c1=S | -12% | 12 | 1% | -22% | ? | 0.79µM*
CCOC(=O)c1cnc(SSc2ncc(C(=O)OCC)c(N)n2)nc1N | -16% | -1 | 6% | ? | 11µM* | 10µM*
Cc1cc(C(=O)CCl)c(C)n1CCc1ccc(Cl)cc1 | -3% | -6 | -5% | 7.9µM* | ? | 13µM*
O=C(c1ccccc1)c1nccn1-c1ccc(Cl)nn1 | 4%[57.1 µM] | 2 | -1% | 13%[57.1 µM] | 3% | 17%
COc1ccc(C(Nc2ccccn2)c2ccc3ccc(C)nc3c2O)cc1C (stereo not given) | 9% | . | . | ? | . | .
Cc1cc(C(=O)NNC(=S)NC(C)c2ccccc2)c2ccccc2n1 (stereo not given) | -5% | 3 | -2% | -21% | -27% | 5µM*
C(=C\c1c[nH]c2ccccc12)/c1nccc2ccccc12 | -4% | . | . | 1% | . | .
C#CCOCCOCCOCCNc1nc(N2CCN(C(=O)Cn3cc(CCCN=C(N)N)nn3)CC2)nc(N2CCN(C(=O)[C@H]([C@@H](C)O)n3cc(CCCCN)nn3)CC2)n1 | -1% | . | . | 71µM* | . | .
COc1ccccc1Nc1nnc(SCC(=O)c2cc(C)n(CC3CCCO3)c2C)s1 (stereo not given) | -8% | 0 | 0% | -15% | -6% | ?
CCOc1ccc(-c2c(C(=O)N/N=C/c3c[nH]c4ccccc34)nnn2-c2nonc2N)cc1 | -7% | -4 | 1% | 5% | 3.2µM* | ?
